Measured values reported in ChEMBL document CHEMBL1201862, “PubChem BioAssay data set” (2004).
Only a part of the results of these assays is listed, not drawn at random.

Target: Acyl-homoserine lactone acylase PvdQ (Pseudomonas aeruginosa (strain LESB58)) (UniProt Q9I194)
Assay: Pseudomonas aeruginosa growth inhibition with EDDHA – absorbance, plate reader, cherry-picks, dose response (AID 602389); call rule not given here
Assay type: functional

AbsAC35, active:
COc1ccc(C2=C(C=O)Cc3ccccc3O2)cc1 210 µM
C=CCOC(=O)c1ccc(-n2cnc(C)n2)nc1 89.1 µM
C#CCSc1ncc(-c2ccccc2)cn1 214 µM
N#CN(Cc1ccccc1)Cc1ccccc1 477 µM
N#Cc1cc(-c2ccccc2)cnc1Cl 74.1 µM
